One assay relates to Staphylococcus aureus. As to conditions: Concentration 32 ug.mL-1;; ASSAY_TEST Inhibition of Bacterial Growth; detection method Absorption (OD600); MEDIA CAMHB; plate type 384well; NBS; CORNING #3640; time 18 hr.
Another assay concerns Escherichia coli. Conditions: Concentration 32 ug.mL-1;; ASSAY_TEST Inhibition of Bacterial Growth; detection method Absorption (OD600); MEDIA CAMHB; plate type 384well; NBS; CORNING #3640; time 18 hr.

Measured potencies and affinities stand elsewhere.

As to `Cc1ccc2c(c1)N(C(=O)Cn1nc3ccc(S(=O)(=O)C(C)(C)C)nn3c1=O)CCO2`, the Inhibition stood at 10.43% in the assay on Staphylococcus aureus and 3.75% in the assay with Escherichia coli.
For `CCCN(C)c1nccn2c(=O)n(CC(=O)Nc3cccc(Br)c3)nc12`, in that order: 10.78% and -4.19%.
As for `CCOc1ccc(NC(=O)Cn2nc3ccc(Sc4cccc(F)c4)nn3c2=O)cc1`, the Inhibition is on record as 2.36% in the assay with Staphylococcus aureus and -8.51% in the assay on Escherichia coli.
Take `CCc1nnc2c(SCC(=O)Nc3cccc(OC)c3)nc3ccccc3n12`: the Inhibition with Staphylococcus aureus is 0.35%; in the assay on Escherichia coli, -7.16%.
For `COc1ccc(C(=O)CSc2nnc3c(=O)n(-c4cccc(OC)c4)ccn23)cc1`, in that order: 14.49% and -2.33%.
For `COc1ccc(-c2cc3c4nn(CC(=O)Nc5ccc(F)cc5)c(=O)n4ccn3n2)cc1`, in that order: -1.37% and -7.82%.
Taken in the same sequence, the figures for `Cc1ccc(N(Cc2cc(F)cc(F)c2)S(=O)(=O)c2cccn3c(C)nnc23)cc1` were 11.96% and -4.21%.
Regarding `COc1cccc(Oc2nccn3c(=O)n(CC(=O)Nc4ccc(OC)c(Cl)c4)nc23)c1`, the Inhibition in the assay on Staphylococcus aureus was 8.12%; in the assay on Escherichia coli it was -5.35%.
For the compound `COc1cccc(-n2ccn3c(SCC(=O)c4ccc(C)cc4C)nnc3c2=O)c1`, the results for the Inhibition in the assay on Staphylococcus aureus and in the assay on Escherichia coli were 12.17% and -2.43%, respectively.
Consider `COc1ccc(NC(=O)Cn2c(=O)c3nnc(C(C)C)n3c3ccccc32)cc1Cl`, for which the Inhibition was 10.36% with Staphylococcus aureus and 0.69% with Escherichia coli.
For `COc1ccc(-c2cc3c4nnc(CCC(=O)NCc5cccs5)n4ccn3n2)cc1`, in that order: 11.44% and 4.51%.
As for `COc1cccc(-n2ccn3c(SCC(=O)Nc4cc(Cl)ccc4OC)nnc3c2=O)c1`, the Inhibition in the assay on Staphylococcus aureus is 8.75%; with Escherichia coli, -1.77%.
For `COc1cc(NC(=O)Cn2nc3c(Oc4ccccc4)nccn3c2=O)cc(OC)c1OC`, in that order: 13.24% and 1.16%.
Taken in the same sequence, the figures for `COc1ccc(C)cc1NC(=O)Cn1nc2c3cc(-c4ccc(Cl)cc4)nn3ccn2c1=O` were 8.09% and 3.41%.
Taken in the same sequence, the figures for `CC(C)c1ccc(NC(=O)Cn2nc3c(N4CCCC4)nccn3c2=O)cc1` were 2.8% and -0.46%.
Regarding `CCOC(=O)c1ccc(NC(=O)Cn2nc3ccc(SC(C)(C)C)nn3c2=O)cc1`, the figures for the Inhibition with Staphylococcus aureus and with Escherichia coli were -4.89% and -11.53%, respectively.
`COc1ccc(NC(=O)Cn2nc3c(N4CCCC4)nccn3c2=O)cc1Cl`: the values for the Inhibition in the assay on Staphylococcus aureus and in the assay on Escherichia coli were 12.62% and -0.96%, respectively.
For `Cc1ccccc1CN(c1ccc(Cl)cc1)S(=O)(=O)c1cccn2c(C)nnc12`, in that order: 11.54% and 1.89%.
As to `Cc1ccc(N(Cc2ccccc2)S(=O)(=O)c2ccc3nncn3c2)cc1F`, the values for the Inhibition with Staphylococcus aureus and in the assay on Escherichia coli were -5.44% and -9.13%, respectively.
For `COc1ccc(OC)c(NC(=O)Cn2nc3c(SCc4ccc(Cl)cc4)nccn3c2=O)c1`, in that order: -7.47% and -4.33%.
For `CCOc1ccc(-n2ccn3c(SCC(=O)Nc4ccc(Cl)cc4)nnc3c2=O)cc1`, in that order: 4.06% and -5.21%.
Turning to `Cc1nnc2ccc(S(=O)(=O)N(Cc3cccc(F)c3)c3cc(F)cc(F)c3)cn12`, the values for the Inhibition in the assay with Staphylococcus aureus and in the assay with Escherichia coli were 9.82% and -6.06%, respectively.
Taken in the same sequence, the figures for `COc1ccccc1N1CCN(C(=O)CSc2nnc3c(=O)n(-c4ccc(F)cc4)ccn23)CC1` were 6.93% and 2.55%.
For `Cc1cccc(CN(c2ccc(Cl)cc2)S(=O)(=O)c2cccn3c(C)nnc23)c1`, in that order: 13.75% and 2.16%.
For `COc1ccc(C(=O)CSc2nnc3c(=O)n(-c4ccc(F)c(F)c4)ccn23)cc1OC`, in that order: 3.91% and -0.1%.
For the compound `CC(C)c1nnc2c(=O)n(CC(=O)Nc3ccc(Cl)c(Cl)c3)c3ccccc3n12`, the Inhibition with Staphylococcus aureus came to 8.95%; in the assay on Escherichia coli, 5.48%.
Taken in the same sequence, the figures for `COc1ccc(NC(=O)Cn2nc3c(SCc4ccc(Cl)cc4)nccn3c2=O)cc1OC` were 6.14% and -6.36%.
In the case of `Cc1ccc(-c2cc3c4nn(CC(=O)NC5CCCC5)c(=O)n4ccn3n2)cc1C`, the Inhibition in the assay with Staphylococcus aureus is -0.99%; with Escherichia coli it was -0.5%.
Taken in the same sequence, the figures for `COc1ccc(NC(=O)c2ccc3nn(CC(=O)Nc4cc(Cl)ccc4OC)c(=O)n3c2)cc1` were 7.85% and -6.87%.
As for `COc1cc(NC(=O)Cn2nc3ccc(SC(C)C)nn3c2=O)cc(OC)c1`, the Inhibition with Staphylococcus aureus was -7.38%; with Escherichia coli, -2.23%.
In the case of `Cc1cc(C)c(NC(=O)CSc2nnc3c4cc(-c5ccccc5)nn4ccn23)c(C)c1`, the Inhibition in the assay on Staphylococcus aureus is reported as 6.45%; in the assay on Escherichia coli, -2.49%.
Taken in the same sequence, the figures for `Cc1ccc(NC(=O)Cn2nc3cc(C)nc(Nc4ccc(F)c(C)c4)n3c2=O)cc1` were 11.03% and 0.27%.

Usually Inhibition stands for the relative decrease from the control value, in per cent.

For the origin of these results see ChEMBL document CHEMBL4513146, “CO-ADD screening of Karazin Kharkiv National University (Ukraine) compounds”.
